Data published in PubChem BioAssay (NCI).
This is part of a sample that, as a whole, favours compounds with a hit. Of some 79,000 tested, about 15% had one in any assay. Values without a mark were called inactive. Active and inactive are the calls of the source. Cut-off read from the data, not from the text of the source: active = growth inhibition above about 70%; inactive = the rest.

Assay: NCI Yeast Anticancer Drug Screen. Data for the mlh1 rad18 strain (AID 175)
Settings: S. cerevisiae mlh1 rad18 strain growth inhibition, hits give high values
Procedure: Growth inhibition of yeast strains with defined genetic alterations is measured as a screen for potential anti-cancer activity. Selected strains with alterations in DNA damage repair or cell cycle control were exposed to compounds and growth inhibition was measured relative to vehicle treated controls. The strain used in this assay is mlh1 rad18

[1] = at 5.0 µM (retest, dose inferred, filed as 0.5)
[2] = at 50.0 µM (retest, dose inferred, filed as 5.0)

SMILES	growth inhibition [1]	growth inhibition [2]	growth inhibition (at 50.0 µM)
COc1cccc(C(c2cc3c(cc2O)OCO3)N2CCOCC2)c1OC (stereo not given)	19%	71% (active)	9.25%
O=C(O)c1cccc2cccc(-c3c4ccc(=O)cc-4oc4cc(O)ccc34)c12	27%	98% (active)	90% (active)
C/C(=N\NC(=S)NNC(=S)N(C)c1ccccc1)c1ccccn1	27%	99% (active)	84.5% (active)
Nc1nc(N)c2cc(Sc3ccc4ccccc4c3)ccc2n1	60%	96% (active)	83.8% (active)
O=[N+]([O-])c1cccc2nc3ccccc3c(NCCc3cccc[n+]3[O-])c12	88% (active)	98% (active)	93.8% (active)
O=C(CCc1ccccc1)ON1C(=S)C(c2ccccc2)(c2ccccc2)N=C1Sc1ccccc1	28%	86% (active)	88.8% (active)
O=C(/C=C/c1cccc(Br)c1)c1ccc(Cl)cc1	26%	56%	75.3% (active)
CCCCCC(=O)c1ccc(O)cc1O	97% (active)	99% (active)	91.2% (active)
CN[C@@H]1C[C@H]2O[C@@](C)([C@@H]1OC)n1c3ccccc3c3c4c(c5c6ccccc6n2c5c31)C(=O)N[C@@H]4O	2%	31%	25.7%
Clc1c(Cl)c(Cl)c2n[nH]nc2c1Cl	100% (active)	100% (active)	37.5%
CC(=O)Oc1ccc(N2C(=O)C3c4[nH]c5ccccc5c4C4CCC(C(C)(C)C)CC4C3C2=O)cc1 (stereo not given)	98% (active)	98% (active)	98% (active)
O=C1C=CC(=O)N1c1ccc(N2C(=O)C=CC2=O)cc1	37%	75% (active)	92.5% (active)
Oc1ccc(Br)cc1C=NC1CCCCC1	32%	53%	77% (active)
CC(=O)O[C@H]1C(=O)[C@@]2(C)[C@H]([C@H](OC(=O)c3ccccc3)[C@]3(O)C[C@H](OC(=O)[C@H](O)[C@@H](NC(=O)c4ccccc4)c4ccccc4)C(C)=C1C3(C)C)[C@]1(OC(C)=O)CO[C@@H]1C[C@@H]2O			15.8%
